About 530 (24%) of roughly 2,200 compounds were called active.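 Rule for the calls: active = inhibition above a set limit at one or more concentrations of the dose series; inactive = inhibition under that limit at every dose.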 These entries were drawn from the full list. Results with a measured potency or affinity are listed apart.
Assay: S. Typhimurium nonspecific reporter signal inhibition – Salmonella Typhimurium, GFP fluorescence, counter-screen for PhoP regulon inhibitor project, dose response (AID 2401);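 note: S. typhimurium with Mg-insensitive nmpC-GFP reporter grown at 10 µM Mg2+; drop in reporter fluorescence reflects general culture growth inhibition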
Details: 4 h; series mostly up to 150 µM; inhibition: at the top concentration

SMILES	inhibition
Cc1onc(-c2c(F)cccc2Cl)c1C(=O)Nc1cccc(Cn2cccn2)c1	-0.75% (inactive)
CCOc1ccc(NC(=O)CCC(=O)n2nc(C)cc2C)cc1	-4.16% (inactive)
COc1cc(OC)c(C(=O)Nc2ccc(S(=O)(=O)Nc3ncccn3)cc2)cc1OC	-24.9% (inactive)
COc1nccnc1NS(=O)(=O)c1ccc(NC(=S)NC(=O)c2cccnc2)cc1	-42.9% (inactive)
Cc1ccc(-c2nc3ccccc3s2)cc1S(=O)(=O)N1CCCC1	-16.7% (inactive)
CCOC(=O)Cc1ccc2sc(-c3ccccc3)nc2c1	-22% (inactive)
COc1ccc(C2=NOC(C(=O)Nc3ccc(C)cc3)C2)cc1OC (configuration not stated)	2.64% (inactive)
COc1cccc(C2CC(c3ccccc3OC)n3nc(N)nc3N2)c1 (configuration not stated)	-20.8% (inactive)
CCCc1cc(C(=O)NNC(=S)NC(C)c2ccccc2)cs1 (configuration not stated)	-35.7% (inactive)
Cc1ccc(-n2sc3ccccc3c2=O)cc1S(=O)(=O)N1CCCCC1	8.77% (inactive)
CCNC(=O)COC(=O)CCC(=O)c1cccs1	-7.69% (inactive)
FC(F)(F)c1cc(C(F)(F)F)c2ccc(Oc3ccccc3)nc2n1	9.05% (inactive)
Fc1ccccc1COc1ccc(Br)cc1CNCc1ccncc1	1.55% (inactive)
O=C(Cc1ccccc1)NCc1ccc(F)cc1	-30.9% (inactive)
O=C(Nc1ccc(S(=O)(=O)Nc2nccs2)cc1)c1cc(-c2ccccc2)nc2ccccc12	4.41% (inactive)
COc1ccc(C(C)=O)c2c(O)cccc12	4.56% (inactive)
CC1(C)CC(=O)C2=C(C1)OC1=C(C(=O)CC(C)(C)C1)C2c1ccc(O)cc1O	9.69% (inactive)
c1ccc(-n2cnc3cc(NCc4ccccn4)ccc32)cc1	-4.69% (inactive)
CCOC(=O)C1(S(=O)(=O)c2ccccc2)CCN(Cc2ccc(Cl)cc2)CC1	5.17% (inactive)
O=C(Nc1ccc2c(c1)oc1ccccc12)N1CCOCC1	-7.09% (inactive)
CCOc1ccccc1OCC(=O)Nc1ccc(S(=O)(=O)Nc2nc(C)cc(C)n2)cc1	-11.6% (inactive)
Cc1ccc(SC(c2ccc(C)cc2)C(Cn2cncn2)C(=O)c2ccccc2)cc1 (configuration not stated)	-15.4% (inactive)
CN(C)c1nc(N)nc(Cn2ccnc2)n1	-5.04% (inactive)
N/C(=N\OC(=O)c1cccs1)C1(c2ccc(Cl)cc2Cl)CC1	-14.9% (inactive)

SMILES	inhibition
C=CCc1ccccc1OCC(O)CN1CCN(CCN2C(=O)c3cccc4cccc(c34)C2=O)CC1 (configuration not stated)	1.41% (inactive)
COc1cccc(C2CC(=O)Nc3cc(OC)c(OC)c(OC)c32)c1OC (configuration not stated)	-6.54% (inactive)
COc1cc(C2Nc3cccc4cccc(c34)N2)cc(OC)c1O	23.9% (inactive)
C=C(C)Cn1c(CCn2c3ccccc3c3ccccc32)n[nH]c1=S	4.79% (inactive)
CN(C(=O)c1cccc(C#N)c1)c1nnc(-c2cnccn2)s1	1.99% (inactive)
Cn1c(CC(=O)Nc2ccc(Cl)c(Cl)c2)nnc1SCC(=O)Nc1nccs1	-37.2% (inactive)
Cc1cc2ncn(CC(O)COc3cccc(C(=O)O)c3)c2cc1C (configuration not stated)	-28.7% (inactive)
N#Cc1c(N)nc(SCC(=O)NC2CCCCC2)c(C#N)c1-c1ccc(Cl)cc1	-24.1% (inactive)
Fc1cccc(NCc2cn3ccccc3n2)c1	23.2% (inactive)
O=S(=O)(c1ccc(N2CCCC2c2nc3ccccc3s2)nc1)N1CCOCC1 (configuration not stated)	-14.8% (inactive)
Nc1nnc(Sc2ccc(Cl)cc2[N+](=O)[O-])s1	-0.98% (inactive)
C#CCn1cc(/C=N/Nc2nc3ccccc3[nH]2)c2ccccc21	31.1% (inactive)
C(=C\c1ccccc1)/C=N/Nc1nc2ccccc2[nH]1	19.1% (inactive)
CN(c1cccc(Cl)c1)S(=O)(=O)c1cccc(C(=O)Nc2nc3ccccc3[nH]2)c1	16.2% (inactive)
CCN(CC)c1ccc(/C=N/NC(=S)NCc2ccccc2)c(O)c1	9.66% (inactive)
COc1ccc(/C=C/c2nc3ccccc3n2Cc2ccccc2OC)cc1	-5.49% (inactive)
COc1ccccc1NC(=O)Cn1nnc(-c2ccccc2NC(=O)c2cccs2)n1	-10.7% (inactive)
COC(=O)CSc1nnc(-c2ccco2)n1Cc1ccco1	-13.6% (inactive)
Cc1cccc(-n2nc3c(c2NC(=O)c2ccco2)CSC3)c1C	-29.7% (inactive)
CCN(CC)CC(=O)Nc1nc(-c2ccc(Cl)cc2)cs1	-3.92% (inactive)
C/C(=N/Nc1nc(-c2ccc(Cl)cc2)cs1)c1cccs1	-20.6% (inactive)
O=C(C[n+]1cc(-c2ccccc2)n2c1CCCCC2)c1ccc(Cl)cc1	-22.6% (inactive)
COc1ccc(OC)c(NC(=S)NCCCN2CCOCC2)c1	-26.6% (inactive)
CN(CCNS(=O)(=O)c1ccc2c(c1)oc(=O)n2C)Cc1ccccc1	14.6% (inactive)

SMILES	inhibition
Cc1cc(C)c(C#N)c(SCC(O)CS(=O)(=O)Cc2ccccc2)n1 (configuration not stated)	-4.96% (inactive)
O=C(CSC1CCCCC1)Nc1ccccc1Br	-14.2% (inactive)
Cc1ccc(C(=O)Oc2ccc(C(=O)COC(=O)c3cnccn3)cc2)cc1	-20.6% (inactive)
O=C(NC1CCCCC1)C(c1ccncc1)N(Cc1ccccc1)C(=O)c1ccc(-c2ccccc2)[nH]1 (configuration not stated)	8.67% (inactive)
Clc1ccccc1OCCn1ccnc1	-11.3% (inactive)
Cc1ccc(C(=O)NCc2ccc(Cl)cc2)o1	15.7% (inactive)
S=C(Nc1ccc2snnc2c1)N1CCN(c2ccccn2)CC1	34.2% (inactive)
CC1CN(C(=O)CCc2ccccc2)C(C)CN1C(=O)CCc1ccccc1 (configuration not stated)	1.08% (inactive)
O=C(NC(NC(=S)Nc1ccc(Cl)cc1)C(Cl)(Cl)Cl)c1ccco1 (configuration not stated)	-30.7% (inactive)
Cc1ccc(NC(=S)NC(NC(=O)c2ccco2)C(Cl)(Cl)Cl)cc1 (configuration not stated)	12.3% (inactive)
O=c1c(Br)c(Br)cnn1-c1ccccc1	26.3% (inactive)
Clc1ccc(-c2csc3ncnc(N4CCc5ccccc5C4)c23)cc1	-19.2% (inactive)
CCOC(=O)c1sc2nccc(N(C)C)c2c1N=CNOCc1c(F)cccc1Cl	0.78% (inactive)
O=C(NC(c1ccc(Cl)cc1)c1c(O)ccc2ccccc12)c1ccccc1 (configuration not stated)	-14.6% (inactive)
CCCCCn1c(C(C)NC(=O)CCC)nc2ccccc21 (configuration not stated)	4.48% (inactive)
Cc1ccc2cccnc2c1NC(=S)NC(=O)c1ccccc1	3.45% (inactive)
O=C(Cc1ccccc1)NC1c2ccccc2-c2ccccc21	-12.7% (inactive)
O=C(CSc1nnc(-c2ccc(O)cc2)n1-c1ccccc1)CC(=O)Nc1ccccc1	15.1% (inactive)
O=C(OCC1COc2ccccc2O1)c1ccccc1F (configuration not stated)	-18.5% (inactive)
CC1=C(C(=O)OCC2CCCO2)C(c2cccc(C(F)(F)F)c2)C2=C(CC(c3ccco3)CC2=O)N1 (configuration not stated)	-25.9% (inactive)
O=S(=O)(Nc1ccc(Cc2ccncc2)cc1)c1ccc(Br)s1	-31.1% (inactive)
Cn1ncc(N=Cc2ccccc2O)c1C(=O)Nc1ccccc1	8.45% (inactive)
N#CC1=C(N)Oc2c(O)cc3ccccc3c2C1c1ccsc1 (configuration not stated)	-14.3% (inactive)
O=C(CSCc1ccccc1)Nc1ccc2c(c1)OCO2	-7.93% (inactive)
